Laboratory results reported in PubChem BioAssay AID652192 (Johns Hopkins Ion Channel Center, 2013).
Results with a measured potency or affinity are listed apart. Active and inactive are the calls of the source.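 How the source made its calls: active means peak inhibition of the KCNQ2 potassium channel over 30% at some tested dose, with a fitted dose response curve; inactive means no inhibition at any dose, or no curve fitted.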

Molecular target: Potassium voltage-gated channel subfamily KQT member 2 (Rattus norvegicus) (UniProt O88943)
Experiment: block of rat KCNQ2 potassium channel – cell-based, FluxOR thallium flux, concentration-response, selectivity assay for TASK1 inhibitor project, SAR follow-up (AID 652192)
Details: KCNQ2 cell line, FluxOR thallium flux fluorescence; series mostly up to 30 µM

Potassium voltage-gated channel subfamily KQT member 2 (Rattus norvegicus), sequence (O88943 whole entry, looked up): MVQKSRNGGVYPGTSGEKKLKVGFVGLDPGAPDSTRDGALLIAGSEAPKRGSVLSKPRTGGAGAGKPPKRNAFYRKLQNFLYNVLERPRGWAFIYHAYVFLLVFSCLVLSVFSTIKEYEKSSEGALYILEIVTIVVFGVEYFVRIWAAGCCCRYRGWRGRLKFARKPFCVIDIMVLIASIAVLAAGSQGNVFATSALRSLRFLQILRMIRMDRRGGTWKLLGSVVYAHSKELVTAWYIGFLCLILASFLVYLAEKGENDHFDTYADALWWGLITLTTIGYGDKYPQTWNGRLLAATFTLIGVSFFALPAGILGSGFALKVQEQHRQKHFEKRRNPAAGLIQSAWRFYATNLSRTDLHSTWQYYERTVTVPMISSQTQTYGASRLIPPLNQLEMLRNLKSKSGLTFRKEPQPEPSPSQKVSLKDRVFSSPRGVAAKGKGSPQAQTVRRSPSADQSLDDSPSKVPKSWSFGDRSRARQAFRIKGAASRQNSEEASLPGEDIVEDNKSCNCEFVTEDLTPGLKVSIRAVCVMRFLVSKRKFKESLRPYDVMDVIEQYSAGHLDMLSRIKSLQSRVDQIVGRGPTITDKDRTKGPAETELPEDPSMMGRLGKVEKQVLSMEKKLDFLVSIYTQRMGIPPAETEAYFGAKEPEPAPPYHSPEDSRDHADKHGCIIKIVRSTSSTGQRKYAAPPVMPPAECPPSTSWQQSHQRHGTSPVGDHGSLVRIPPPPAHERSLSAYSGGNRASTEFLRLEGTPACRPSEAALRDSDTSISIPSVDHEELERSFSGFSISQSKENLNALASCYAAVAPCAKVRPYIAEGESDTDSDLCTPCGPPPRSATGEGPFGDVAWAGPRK

outcome, inactive:
CC(C)c1ccccc1C(=O)Nc1cccc(NC(=O)c2ccccc2OC(F)(F)F)c1
CN(C)c1ccc(C(=O)Nc2cccc(NC(=O)c3ccccc3)c2)cc1
CCOc1ccccc1NC(=O)c1cccc(C(=O)NC2CCCC2)c1
CCOc1cccc(NC(=O)c2cccc(NC(=O)C3CCCC3)c2)c1
Cc1cccc(C(=O)Nc2cccc(NC(=O)c3ccco3)c2)c1
CCOc1ccccc1NC(=O)c1cccc(NC(=O)c2ccc(OC)cc2)c1
O=C(Nc1cccc(NC(=O)c2ccc(C(F)(F)F)cc2)c1)c1ccccc1
O=C(Nc1cccc(NC(=O)c2cccc(C(F)(F)F)c2)c1)c1ccccc1
Cc1cccc(C(=O)Nc2ccccc2NC(=O)c2ccccc2)c1
CCOc1ccccc1NC(=O)c1cccc(NC(=O)c2ccccc2OC(F)(F)F)c1
Cc1cccc(C(=O)Nc2cccc(NC(=O)C3CCCCC3)c2)c1
Cc1cccc(C(=O)Nc2cccc(NC(=O)c3ccccc3OC(F)(F)F)c2)c1
Cc1cccc(C(=O)Nc2cccc(NC(=O)c3cccc(Cl)c3)c2)c1
CCCC(=O)C1CCN(c2ncnc3c2CN(C(=O)c2ccc(-c4ccccc4)cc2)CC3)CC1
O=C(Nc1cccc(NC(=O)c2ccncc2)c1)c1ccccc1
COc1cccc(OC)c1C(=O)Nc1cccc(NC(=O)c2cccc(C)c2)c1
CCOc1ccccc1NC(=O)c1cccc(NC(=O)c2ccccc2)c1
CCOc1ccc(NC(=O)c2cccc(NC(=O)C3CCCC3)c2)cc1
CCOc1ccccc1C(=O)Nc1cccc(NC(=O)C2CCCC2)c1
Cc1ccccc1C(=O)Nc1cccc(NC(=O)c2ccccc2)c1
COc1ccccc1C(=O)Nc1cccc(NC(=O)c2ccccc2C(C)C)c1
CCOc1ccccc1NC(=O)c1cccc(NC(=O)C2CCCC2)c1
COc1ccccc1C(=O)Nc1cccc(NC(=O)c2ccccc2)c1
O=C(Nc1cccc(NC(=O)c2ccsc2)c1)c1ccccc1
Cc1cccc(C(=O)Nc2cccc(NC(=O)c3ccc(N(C)C)cc3)c2)c1
COc1ccccc1C(=O)Nc1cccc(NC(=O)c2ccccc2OC)c1
CCOc1ccccc1NC(=O)c1cccc(NC(=O)c2ccc(C)cc2)c1
CC(C)Oc1ccccc1C(=O)Nc1cccc(NC(=O)c2ccccc2OC(F)(F)F)c1
COc1ccc(C(=O)Nc2cccc(NC(=O)c3cccc(C)c3)c2)cc1
CCOc1ccccc1NC(=O)c1cccc(NC(=O)c2cccc(C(F)(F)F)c2)c1
CCOc1ccccc1NC(=O)c1cccc(NC(=O)C2CC2)c1
O=C(Nc1cccc(NC(=O)c2ccccc2)c1)c1ccccc1
